# Screening results from PubChem BioAssay.
# SARS PLpro yeast = blocks SARS-CoV papain-like protease in a yeast assay; S. cerevisiae expressing SARS-CoV PLpro, growth rescue; Potency, µM (series often up to 32.9 µM), most hits filed as activators; 0.19% of 330,000 active; AID 485353; calls by dose curve; also: nearly all actives have a fitted effect of over 55% in size
# Pf growth 96h = inhibits malaria parasite growth, 96 h; P. falciparum luciferase reporter growth, 96 h; Potency, µM (top dose mostly 28.7 µM), actives largely listed as inhibitors; 6.9% of 320,000 active; AID 504834
#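 Readout is luminescence from an integrated firefly luciferase in P. falciparum. Red cells, 2% hematocrit and 0.05% parasitemia final, were cultured with compound through two parasite generations (96 hours) at 37 C, 5% CO2.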
# AMA1 RON2 block = disrupts binding of P. falciparum AMA1 to RON2; AlphaScreen AMA1-biotinylated RON2 peptide binding; Potency, µM (doses to about 58.2 µM), usual class: inhibitors; 0.2% of 360,000 active; also: nearly all actives have a fitted effect of over 45% in size
#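 AMA1 (3D7) with his tag at 25 nM final met compounds first, then biotinylated RON2 peptide at 25 nM; detection used donor plus acceptor beads, 10 µg/mL apiece, read by AlphaScreen after 30 min at room temperature.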
# Pf growth 48h = P. falciparum growth inhibition at 48 hours (one generation); 5.9% of 310,000 active; AID 504832; P. falciparum luciferase growth in erythrocytes, 48 h; Potency, µM (series often up to 28.7 µM), hits mostly inhibitors
#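 A one-generation exposure of luciferase-tagged malaria parasites in RPMI 1640/Albumax erythrocyte culture, 37 C and 5% CO2. Inhibition is inferred from decreased luminescence after adding detection reagent.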
# A number is an active result; – = inactive; ? = inconclusive; · = no result given; [ ] = dose if it differs, or a comment. The list is not random: actives were taken first. Their share in the collection is about 9.4%. Unless noted, calls follow the shape of the dose curve; as a rule, active = well fitted curve in the direction sought with a large enough effect; inconclusive = small, poorly fitted or top-dose-only effect, or another doubt; inactive = no such curve, though single readings can be large; an effect the other way counts as inactive or inconclusive.
SMILES,SARS PLpro yeast,Pf growth 96h,AMA1 RON2 block,Pf growth 48h
Clc1ccc(C(c2nnnn2C2CCCCC2)N(Cc2cccnc2)Cc2ccco2)cc1 (configuration not stated),–,?,–,?
O=C(CCC(=O)N(CC(=O)NC1CCCC1)c1cccc(F)c1)Nc1nccs1,–,–,–,–
Cc1ccc(-n2nnnc2SCC(=O)c2c(N)n(C3CC3)c(=O)[nH]c2=O)c(C)c1,–,5.9µM,–,10µM
Cc1ccc(C)c2[nH]c(=O)c(C(c3nnnn3Cc3ccco3)N3CCc4ccccc4C3)cc12 (configuration not stated),–,6.6µM,–,12µM
O=C1/C(=C/c2ccco2)Oc2c1ccc(O)c2CN1CCCCC1,–,?,?,?
Cc1ccc(S(=O)(=O)N2CCC(C(=O)Nc3ccc(S(=O)(=O)N4CCCC4)cc3)CC2)cc1,–,4.7µM,–,13µM
COC(=O)c1cccc(NC(=O)c2ccc3c(c2)C(=O)N(CC2CCCO2)C3=O)c1 (configuration not stated),–,·,–,–
Cn1c(/C(C#N)=C/c2ccc(O)cc2)nc2ccccc21,–,2.33µM,–,–
O=C(N/N=C/C(Br)=C\c1ccccc1)c1ccc2nc[nH]c2c1,–,?,–,–
CC1CCCC(C)N1C(=O)CSc1nnc(CSc2ncccn2)n1C (configuration not stated),–,10.4µM,–,–
Cc1[nH]n(-c2ccccc2)c(=O)c1-c1ccc(Cl)cc1,–,2.08µM,–,·
C[N+](C)(C)CC/C=C1/c2ccccc2CSc2ccccc21,–,4.1µM,–,9.3µM
CC(C)(C)n1nc2c(c1NC(=O)c1ccccc1S(=O)(=O)C(F)F)CS(=O)(=O)C2,–,?,–,?
CN(C)S(=O)(=O)Nc1ccc(C(=O)O)cc1,–,–,–,–
CCCCCn1c2nc3ccccc3nc2c2c(=O)n(CC(C)C)cnc21,–,2.9µM,–,·
COc1ccc(C)cc1NC(=O)CN(C)S(=O)(=O)c1cccs1,–,·,–,·
COCCNC(=S)NNC(=O)c1cc(-c2cccnc2)nc2ccccc12,–,?,–,?
Cc1ccccc1-n1c(SCC(=O)N/N=C/C=C/c2ccccc2[N+](=O)[O-])nc2ccccc2c1=O,–,?,–,?
CCN(CC)c1ccc(NC(=O)/C=C\c2ccccc2Cl)cc1,–,1µM,–,?
Cc1ccc(OCC(=O)Nc2cc(S(=O)(=O)N3CCCCC3)ccc2N2CCN(C)CC2)c(C)c1,–,1.47µM,?,2.33µM
CCOC(=O)c1ccc(N2C(=O)CC(N(C)CCc3ccc(OC)c(OC)c3)C2=O)cc1 (configuration not stated),–,·,–,?
COc1ccc(OC)c(CN2CCN(CCc3ccccc3)C(CCO)C2)c1 (configuration not stated),–,13µM,–,–
COc1ccc(-c2cnnc(N/N=C/c3ccc(O)c(OC)c3)n2)cc1,–,5.2µM,–[2.32 µM],–
CCOC(=O)N1CCC(NC(=O)c2cc(S(=O)(=O)N3CCCCC3)ccc2F)CC1,–,?,–,?
CCOc1ccc(C(=O)N[C@H](C(=O)N2CCN(c3ncccn3)CC2)C(C)C)cc1,·,·,–,·
SMILES,SARS PLpro yeast,Pf growth 96h,AMA1 RON2 block,Pf growth 48h
COc1ccc(O)c(/C=N/Nc2nc(Nc3ccccc3)nc(-n3nc(C)cc3C)n2)c1,–,2.08µM,–,1.85µM
Cn1c(-c2ccccc2)cnc1NCc1cc(Cl)ccc1O,–,–,–,12µM
Cc1cc(C(=O)N2CCN(c3ccccc3)CC2)no1,–,–,–,–
Cc1cc(C)cc(C(=O)N2CC(C)SC2=Nc2cccc(S(=O)(=O)N(C)C)c2)c1 (configuration not stated),–,?,–,13µM
Cc1ccc(C)c(N(CC(=O)N2CCc3ccccc3C2)S(C)(=O)=O)c1,·,·,–,·
O=C(C1CC1)N1CCN(Cc2ccccc2)CC1,·,·,–,·
CC(=O)c1cccc(N2Cc3ccccc3C2=NC(=O)CCl)c1,–,13.1µM,–,–
COC(=O)[C@@H](CC(C)C)N(Cc1ccccc1)S(=O)(=O)N(Cc1ccccc1)[C@@H](CC(C)C)C(=O)OC,–,·,–,·
OC(c1ccc(F)cc1)C(CN1CCOCC1)c1ccccc1 (configuration not stated),–,10.4µM,–,11.7µM
CCOC(CNC(=O)c1ccc2c(c1)nc(C)n2-c1cccc(F)c1)OCC,–,–,–,?
COc1ccc(C(NC(=O)CN2C(=O)NC3(CCc4ccccc43)C2=O)c2ccc(OC)cc2)cc1 (configuration not stated),–,?,–,10µM
CC1CCN(C2(O)C(=O)Nc3ccc([N+](=O)[O-])cc32)CC1 (configuration not stated),–,–,–,–
CN1CCN(S(=O)(=O)c2ccc3c(c2)NC(=O)CS3)CC1,–,?,–,–
COc1ccc(CC(=O)Nc2ccc(-c3noc(-c4cccc(OC)c4)n3)cc2)cc1,–,–,–,–
Cn1c(=O)n(Cc2ccc(F)cc2)c(=O)c2c1nc1n2CCN1Cc1ccco1,–,?,–,?
CCOC(=O)N1CCN(C(=O)CCCn2nc(C)c3sc4ccccc4c3c2=O)CC1,–,–,–,5.2µM
O=C1C=CC(=Nc2ccc3c(c2)Cc2ccccc2-3)O1,·,·,–,·
COc1ccc(C)cc1N(CC(=O)NCCSCc1cccc(Cl)c1)S(C)(=O)=O,–,12µM,–,–
CNC(=O)c1cccc(NC(=O)c2cc(-c3ccccc3)nc3c2cnn3C(C)C)c1,–,?,–,4.65µM
CCC1C(=O)CC(c2ccc([N+](=O)[O-])cc2)NC1c1ccc([N+](=O)[O-])cc1 (configuration not stated),–,–,–,13.1µM
CCOC(=O)CSc1nnc(CNC(=O)c2cccs2)n1CCc1ccccc1,–,·,–,–
O=[N+]([O-])c1cc(Br)cc(C=Nc2ccc3c(c2)OCO3)c1O,–,–,–,–
O=C(CSc1nc(-c2ccccc2)nc2c1CCCC2)N1CCOCC1,–,–,–,–
COc1cc2ncnc(NCc3cccc(Cl)c3)c2cc1OC,–,?,–,?
COc1cc(C2C(C#N)=C(N)N(Nc3ccccc3)C3=C2C(=O)CC(C)(C)C3)ccc1OCc1cccc(F)c1 (configuration not stated),–,?,–,?
SMILES,SARS PLpro yeast,Pf growth 96h,AMA1 RON2 block,Pf growth 48h
COc1ccccc1/C=C/CN1CCN(Cc2ccc(C)o2)C(CCO)C1 (configuration not stated),–,?,–,?
COc1cccc(CN(C)C(=O)CN2C(=O)NC(c3ccccc3)(c3ccccc3)C2=O)c1OC,–,12µM,–,?
Cc1ccc(-n2nc3c(=S)[nH]nc(C)c3c2C)cc1,–,–,–,–
CN1CCN(C(=O)c2cc3c(c(-c4cccc(C#CC(C)(C)O)c4)n2)[C@H](CCO)N(S(=O)C(C)(C)C)C3)CC1 (some centres not stated),·,·,–,·
Cc1ccc(C(=O)Nc2cc(Cl)ccc2OC(=O)c2ccc(C)cc2)cc1,–,0.47µM,·,?
CCOC(=O)N1CCC(NC(=O)CC2C(=O)NCCN2Cc2ccccc2)CC1 (configuration not stated),–,9.3µM,–,–
